# ± gives the standard deviation of the averaged measurements.
# Tested on: Listeria monocytogenes 10403S
# Assay: growth inhibition relative to ceftriaxone-alone control; higher = stronger potentiation of ceftriaxone growth inhibition
# Conditions: 10 µM; ceftriaxone 1 ug/ml; 12 h
# 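Note: End-point A600 read in BHI broth at 37 °C with 2% DMSO, inhibition computed as (1 − OD with compound plus ceftriaxone ÷ OD with ceftriaxone only) × 100.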
row,SMILES,growth inhibition
1,CS(=O)(=O)CCNCc1nc(-c2ccc3ncnc(Nc4ccc(OCc5cccc(C(F)(F)F)c5)cc4)c3c2)cs1,-8.22 ± 14%
2,COC(=O)Nc1nc2ccc(Oc3ccc(NC(=O)Nc4cccc(Cl)c4)cc3)cc2[nH]1,-4.18 ± 4.6%
3,Cc1ccc(-c2cc3c(NC(=O)C4CC4)ncnc3o2)cc1,-3.41 ± 5.3%
4,O=C1NC(=O)/C(=C/c2ccc3c(c2)OC(F)(F)O3)S1,41.2 ± 7.3%
5,Nc1nc(-c2ccc3c(c2)C(=Cc2cc(Br)c(O)c(Br)c2)C(=O)N3)cs1,3.8 ± 2.8%
6,CC(C)NC[C@@H](C(=O)N1CCN(c2ncnc3c2[C@H](C)C[C@H]3O)CC1)c1ccc(Cl)cc1,23.5 ± 8.6%
7,Cc1ccc(C(=O)NC(C)C)cc1-c1ccc(C(=O)NCC2CC2)cc1,-1.2 ± 0.17%
8,Nc1nc(-c2cccc(Cl)c2)c(-c2ccc3ncccc3n2)s1,-7.03 ± 7.3%
9,CNC(=O)c1sc(-n2cnc3cc(OC)c(OC)cc32)cc1OCc1ccccc1C(F)(F)F,-11 ± 18%
10,CNC(=O)c1ccc(-c2cnc3ncc(Cc4ccc5ncccc5c4)n3n2)cc1F,16.9 ± 8.9%
11,NS(=O)(=O)c1ccc(N/N=C2\C(=O)Nc3ccc(C(=O)NCCCn4ccnc4)cc32)cc1,-3.24 ± 3.3%
12,Nc1ncnc2c1c(-c1cccc(OCc3ccccc3)c1)cn2C1CC(CN2CCCC2)C1 (centres undefined),61.4 ± 52%
13,C=CC(=O)Nc1cc2c(Nc3ccc(F)c(Cl)c3)ncnc2cc1OCCCN1CCOCC1 [CI-1033 (Canertinib)],21.5 ± 6.1%
14,COc1ccc2c(-c3ccnc(Nc4cccc(OC(F)(F)F)c4)n3)cnn2n1,-7.53 ± 17%
15,CNC(=O)c1cncc(/C=C/c2c(Cl)cccc2Cl)c1,-4.82 ± 4.5%
16,CCS(=O)(=O)c1ccc(OC)c(Nc2ncc(-c3cccc(-c4ccccc4F)c3)o2)c1,2.03 ± 2.4%
17,N#C/C(=C\c1ccc(O)c(O)c1)C(=O)NCc1ccccc1,28.7 ± 25%
18,CCOc1cc2ncc(C#N)c(Nc3ccc(F)c(Cl)c3)c2cc1NC(=O)/C=C/CN(C)C [Pelitinib (EKB-569)],14.9 ± 10%
19,Cn1cnc(N)c2ncnc1-2 [3-Methyladenine],4.53 ± 5.3%
20,CN(C)CCCn1c(-c2nonc2N)nc2cnccc21,-5.31 ± 2.5%

row,SMILES,growth inhibition
1,FC(F)(F)c1cccc(Nc2nccc(-c3cnn4nc(-c5ccccc5)ccc34)n2)c1,-7.85 ± 2.6%
2,O=C(Nc1cccc(Cl)c1)Nc1ncc(CCNc2ncnc3ccsc23)s1,94.4 ± 2%
3,COc1cc2ncnc(Nc3ccc(O)c(Br)c3)c2cc1OC,13.4 ± 5.2%
4,COC(=O)Nc1nc2ccc(S(=O)(=O)c3ccc(NC(=O)Nc4cc(C(F)(F)F)ccc4F)cc3)cc2[nH]1,-13.3 ± 8.2%
5,CNC(=O)c1cccc(C#Cc2cncnc2Nc2ccc(OCc3cccc(F)c3)c(Cl)c2)c1,-0.177 ± 4.2%
6,CCN1CCN(Cc2ccc(-c3cc4c(N[C@H](C)c5ccccc5)ncnc4[nH]3)cc2)CC1,22.1 ± 4.2%
7,CS(=O)(=O)CCNCc1ccc(-c2ccc3ncnc(Nc4ccc(OCc5cccc(F)c5)c(Cl)c4)c3c2)o1 [Lapatinib Ditosylate (Tykerb)],42 ± 16%
8,Cc1ccc(Nc2ccnc(Nc3cccc(C(N)=O)c3)n2)cc1O,-4.84 ± 3.2%
9,COc1cc(N2CCN(C(C)C)CC2)ccc1Nc1nc(Nc2ccc(F)cc2C(N)=O)c2cc[nH]c2n1,-11.9 ± 7%
10,S=C(NCc1ccc2c(c1)OCO2)N1CCN(c2ncnc3c2oc2ccccc23)CC1 [Amuvatinib (MP-470)],11.7 ± 22%
11,Cc1ccc(F)c(NC(=O)Nc2ccc(-c3cccc4[nH]nc(N)c34)cc2)c1 [Linifanib (ABT-869)],29.9 ± 19%
12,CN(C)c1cc2c(Nc3ccc4nc(Cc5ccccc5)[nH]c4c3)ncnc2cn1,-14.1 ± 8.1%
13,CC1=C(C(=O)Nc2ccc3[nH]ncc3c2)C(c2ccc(F)cc2)NC(=O)N1 (centres undefined),2.29 ± 1.7%
14,COc1ccccc1Nc1ncc(-c2ccccc2)o1,1.22 ± 3.5%
15,Clc1ccc(CNc2nccc(-c3cnn4ncccc34)n2)cc1,-1.66 ± 1.6%
16,Cc1cnc(Nc2ccc(OCCN3CCCC3)cc2)nc1Nc1cccc(S(=O)(=O)NC(C)(C)C)c1,39 ± 15%
17,CC(=O)Nc1nc(C)c(-c2ccc(Cl)c(S(=O)(=O)NCCO)c2)s1,29.5 ± 2%
18,Nc1ncnc2c1c(-c1cnc3[nH]ccc3c1)nn2C1CCCC1,42.9 ± 23%
19,CN1CCC(n2cnc(-c3ccc(F)cc3)c2-c2ccnc(N)n2)CC1,-0.672 ± 2%

# Reference: the supplement of paper PMC5641865, “A screen for kinase inhibitors identifies antimicrobial imidazopyridine aminofurazans as specific inhibitors of the Listeria monocytogenes PASTA kinase PrkA” (The Journal of Biological Chemistry, 2017)
